Laboratory results: PubChem BioAssay (NCATS)
Records with an inconclusive call do not appear. Unless noted, calls come from the whole dose curve; as a rule, active = well fitted curve in either direction with a large enough effect (not every such curve was filed as active); inconclusive = small, poorly fitted or top-dose-only effect, or another doubt; inactive = flat fitted curve, though single readings scatter.

Legend:
[1] = AP1 Signaling Pathway (AID 357); conditions: ME-180 AP-1-bla reporter, EGF-induced, beta-lactamase ratio, 5 h; at 17.2 µM (top of the series) unless noted; note: % is set by controls: 0 for no effect and ±100 for the full control effect
Outline: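 ME-180 cells with beta-lactamase reporter under AP-1 response element, stimulated with EC50 EGF; compounds tested in titration series, 5 h at 37 °C. CCF4 substrate added 2.5 h at room temperature; 460/530 nm emission ratio gave %activity and AC50.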

[2] = Stat Signaling Pathway (AID 446); conditions: ME-180 SIE beta-lactamase reporter, IL-6 stimulated, 5 h; at 17.2 µM (top of the series) unless noted;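 note: ME-180 cervical cancer cells given 40 pM IL-6 alongside compound; SIE-controlled beta-lactamase reporter measured as 460/530 nm FRET emission ratio; % is set by controls: 0 for no effect and ±100 for the full control effect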
Outline: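 Reporter line: ME-180 cervical carcinoma, SIE-beta-lactamase. Treatment: compound with 40 pM IL-6, 5 hrs, 37 C, in low-serum OPTI-MEM with 10 mM HEPES pH 7.3. Detection: 460/530 nm fluorescence.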

[3] = molecular target: Glucocorticoid receptor (Homo sapiens) (UniProt P04150); assay: GR-GFP Redistribution (AID 450;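 active = compounds whose dose series gives a full or clear partial fitted curve of increased nuclear translocation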; note: potency is the fitted concentration of half-maximal effect)
Glucocorticoid receptor (Homo sapiens), sequence (P04150 whole entry, looked up): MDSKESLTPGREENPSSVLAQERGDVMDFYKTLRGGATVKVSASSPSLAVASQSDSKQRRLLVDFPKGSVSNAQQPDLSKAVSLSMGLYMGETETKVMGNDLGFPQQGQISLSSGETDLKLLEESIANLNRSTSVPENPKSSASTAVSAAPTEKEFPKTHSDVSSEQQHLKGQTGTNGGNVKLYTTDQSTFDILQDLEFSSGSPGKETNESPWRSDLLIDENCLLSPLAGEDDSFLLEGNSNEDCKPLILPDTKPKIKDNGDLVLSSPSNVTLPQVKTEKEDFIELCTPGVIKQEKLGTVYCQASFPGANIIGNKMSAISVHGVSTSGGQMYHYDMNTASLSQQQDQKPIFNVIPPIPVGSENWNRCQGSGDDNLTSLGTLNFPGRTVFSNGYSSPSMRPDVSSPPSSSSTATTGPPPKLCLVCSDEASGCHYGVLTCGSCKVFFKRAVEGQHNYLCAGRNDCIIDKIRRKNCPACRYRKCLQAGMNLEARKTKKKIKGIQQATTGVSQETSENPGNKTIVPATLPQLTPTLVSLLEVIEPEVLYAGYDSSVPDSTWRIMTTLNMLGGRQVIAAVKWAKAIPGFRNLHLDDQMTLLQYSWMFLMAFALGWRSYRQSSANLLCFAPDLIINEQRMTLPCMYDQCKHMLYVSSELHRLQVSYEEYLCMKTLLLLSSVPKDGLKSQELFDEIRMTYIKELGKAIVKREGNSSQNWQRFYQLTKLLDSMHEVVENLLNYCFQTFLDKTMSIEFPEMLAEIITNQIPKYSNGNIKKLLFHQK

CC1(C)Cc2c(c(N3CCOCC3)nc3sc(C#N)c(N)c23)CS1
inactive: activity change, negative = inhibition [1] 11.7% | activity, negative = inhibition [2] -14.4% | Potency [3] > 20.6 µM

CCN(CC)Cc1cc(C(C)=O)ccc1OCC(C)C
inactive: activity change, negative = inhibition [1] 23.1% | activity, negative = inhibition [2] 13.1% | Potency [3] > 20.6 µM

Cc1ccc(-n2ncc3c(N4CCC(C(N)=O)CC4)ncnc32)c(C)c1
inactive: activity change, negative = inhibition [1] 5.42% | activity, negative = inhibition [2] -2.42% | Potency [3] > 20.6 µM

CCc1c(C)c2cc(Cl)c(O)c(CN3CCCCC3)c2oc1=O
inactive: activity change, negative = inhibition [1] 3.67% | activity, negative = inhibition [2] 11.7% | Potency [3] > 20.6 µM

N#CC(C(=O)NC1CCCCC1)c1nc2ccccc2nc1N1CCN(c2ccccc2F)CC1 (configuration not stated)
inactive: activity change, negative = inhibition [1] -12.2% | activity, negative = inhibition [2] -5.87% | Potency [3] > 20.6 µM

Cc1cccc(C)c1OCC(O)CNS(=O)(=O)c1ccccc1C(=O)N1CCCCC1 (configuration not stated)
inactive: activity change, negative = inhibition [1] -10.2% | activity, negative = inhibition [2] -0.145% | Potency [3] > 20.6 µM

CCCc1nc(N2CCCC2)c(C#N)c2c1CCCC2
inactive: activity change, negative = inhibition [1] -2.98% | activity, negative = inhibition [2] 10.3% | Potency [3] > 20.6 µM

COc1ccc(/C(O)=C2\C(=O)C(=O)N(c3cc(C)on3)C2c2ccccc2OC)cc1C (configuration not stated)
inactive: activity change, negative = inhibition [1] -17.1% | activity, negative = inhibition [2] -23.5% | Potency [3] > 20.6 µM

CCc1nnc(NC(=O)CSc2nc(C)c3c(c2C#N)CCCC3)s1
inactive: activity change, negative = inhibition [1] -12.7% | activity, negative = inhibition [2] -23.4% | Potency [3] > 20.6 µM

CCN(CC)CCCn1c(C)cc2c(c1=O)C(c1cccc(Cl)c1)C(C#N)=C(N)O2 (configuration not stated)
inactive: activity change, negative = inhibition [1] -4.22% | activity, negative = inhibition [2] -2.98% | Potency [3] > 20.6 µM

Cc1nc(/N=C(\N)Nc2ccccc2)nc2ccccc12
inactive: activity change, negative = inhibition [1] -14.5% | activity, negative = inhibition [2] -26.3% | Potency [3] > 20.6 µM

CCC(CC)c1nc2cc(OC)c(OC)cc2c(=O)o1
inactive: activity change, negative = inhibition [1] -1.43% | activity, negative = inhibition [2] -3.88% | Potency [3] > 20.6 µM

C=CCOC(=O)C(C#N)c1nc2ccccc2nc1N1CCN(c2ccccc2OCC)CC1 (configuration not stated)
inactive: activity change, negative = inhibition [1] 9.88% | activity, negative = inhibition [2] 2.33% | Potency [3] > 20.6 µM

O=S(=O)(c1ccccc1)N1CCC(N2CCCCCC2)CC1
inactive: activity change, negative = inhibition [1] 5.59% | activity, negative = inhibition [2] 4.98% | Potency [3] > 20.6 µM

Cc1c(O)c(CN2CCCC2)cc2c1oc(=O)c1ccccc12
inactive: activity change, negative = inhibition [1] 4.42% | activity, negative = inhibition [2] -9.48% | Potency [3] > 20.6 µM

COC(=O)NCC12CC3CC(C1)CC(CNC(=O)OC)(C3)C2
inactive: activity change, negative = inhibition [1] 3.64% | activity, negative = inhibition [2] -1.03% | Potency [3] > 20.6 µM

CCCSc1nc(N2CCOCC2)c2c(c1C#N)CCCC2
inactive: activity change, negative = inhibition [1] 20.8% | activity, negative = inhibition [2] -3.09% | Potency [3] > 20.6 µM

CCCc1cc(Nc2c(C)n(C)n(-c3ccccc3)c2=O)n2c(nc3ccccc32)c1C#N
inactive: activity change, negative = inhibition [1] -3.24% | activity, negative = inhibition [2] 0.163% | Potency [3] > 20.6 µM

CCOc1ccc(C2C=C(c3ccccc3)Nc3ncnn32)cc1 (configuration not stated)
inactive: activity change, negative = inhibition [1] -28.8% | activity, negative = inhibition [2] -2.5% | Potency [3] > 20.6 µM

Cn1c(OCc2cccnc2)nc2c1c(=O)n(Cc1ccc(Br)cc1)c(=O)n2C
inactive: activity change, negative = inhibition [1] -26.8% | activity, negative = inhibition [2] -27.6% | Potency [3] > 20.6 µM

O=S(=O)(c1cccc(-c2csc(-c3ccccc3)n2)c1)N1CCOCC1
inactive: activity change, negative = inhibition [1] -13.8% | activity, negative = inhibition [2] -9.15% | Potency [3] > 20.6 µM

CCn1cc(C(=O)NCCc2ccccc2)c(=O)c2cc(F)c(N3CCN(C)CC3)cc21
inactive: activity change, negative = inhibition [1] -9.7% | activity, negative = inhibition [2] -5.45% | Potency [3] > 20.6 µM

CCOC(=O)C1=Nc2ccccc2C1=[N+]=[N-]
inactive: activity change, negative = inhibition [1] -19% | activity, negative = inhibition [2] -23.9% | Potency [3] > 20.6 µM

Cc1cc(Cn2ccnc2)c(C)cc1Cn1ccnc1
inactive: activity change, negative = inhibition [1] 0.168% | activity, negative = inhibition [2] 2% | Potency [3] > 20.6 µM

CN1C2C=C3C(C#N)=C(N)C(C#N)(C#N)[C@@H](c4cccs4)C3C1CC2 (some centres not stated)
inactive: activity change, negative = inhibition [1] 17.2% | activity, negative = inhibition [2] 13.6% | Potency [3] > 20.6 µM

COc1ccc(CCn2c(=N)c(C(=O)NCc3ccco3)cc3c(=O)n4ccccc4nc32)cc1OC
inactive: activity change, negative = inhibition [1] -14.6% | activity, negative = inhibition [2] -2.08% | Potency [3] > 20.6 µM

CCOc1ccc2c(C)nc(NC3=NC(C)(C)C=C(C)N3)nc2c1
inactive: activity change, negative = inhibition [1] 26.3% | activity, negative = inhibition [2] 25.6% | Potency [3] > 20.6 µM

CCOC(=O)c1[nH]c2ccc(F)cc2c1N=C(C)N(CC)CC
inactive: activity change, negative = inhibition [1] 4.09% | activity, negative = inhibition [2] 5.12% | Potency [3] > 20.6 µM

O=C(c1ccc(F)cc1)N1CCC(N2CCCCCC2)CC1
inactive: activity change, negative = inhibition [1] -5.56% | activity, negative = inhibition [2] -3.47% | Potency [3] > 20.6 µM
